Data published in publication PMC5540273 (PLoS ONE, 2017).

Tests used:
Details in all cases: concentration: 1 μM, replicates: in singlicate; n = 1
[1] = system: CDK2
[2] = system: CDK3
[3] = system: CDK4-cyclinD1
[4] = system: CDK4-cyclinD3
[5] = system: CDK4
[6] = system: CDK5
[7] = system: CDK7
[8] = system: CDK8
[9] = system: CDK9
[10] = system: CDKL1
[11] = system: CDKL2
[12] = system: CDKL3
[13] = system: CDKL5
[14] = system: CHEK1
[15] = system: CHEK2
[16] = system: CIT
[17] = system: CLK1
[18] = system: CLK2
[19] = system: CLK3
[20] = system: CLK4
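Note: KINOMEscan kinase panel screen.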

Row | Compound | %Inh [1] [%] | %Inh [2] [%] | %Inh [3] [%] | %Inh [4] [%] | %Inh [5] [%] | %Inh [6] [%] | %Inh [7] [%] | %Inh [8] [%] | %Inh [9] [%] | %Inh [10] [%] | %Inh [11] [%] | %Inh [12] [%] | %Inh [13] [%] | %Inh [14] [%] | %Inh [15] [%] | %Inh [16] [%] | %Inh [17] [%] | %Inh [18] [%] | %Inh [19] [%] | %Inh [20] [%]
1 | Fc1cccc(COc2ccc(Nc3ncnc4sc(-c5ccc[nH]5)cc34)cc2Cl)c1 [GW707818] | 0 | 10 | 0 | 11 | 17 | 0 | 0 | 31 | 14 | 6 | 14 | 0 | 0 | 7 | 21 | 27 | 29 | 8 | 0 | 100
2 | CNc1nccc(-c2c(-c3ccc(F)cc3)ncn2CCCN2CCOCC2)n1 [SB-222516] | 0 | 0 | 17 | 16 | 0 | 0 | 7 | 38 | 0 | 24 | 6 | 10 | 2 | 0 | 43 | 0 | 4 | 16 | 18 | 3
3 | Cc1ccc(NC(=O)c2cccc(C#N)c2)cc1-c1ccc(C(=O)Nc2ccncc2)cc1 [GSK1398463] | 0 | 7 | 0 | 9 | 0 | 0 | 0 | 0 | 0 | 15 | 40 | 0 | 11 | 19 | 0 | 47 | 29 | 0 | 23 | 24
4 | Cc1cc(N2CCC(NS(=O)(=O)c3ccc(F)cc3)CC2)nc(Nc2cccc(C#N)c2)n1.O=C(O)C(F)(F)F [GSK1653537] | 4 | 0 | 0 | 0 | 5 | 0 | 0 | 10 | 0 | 0 | 24 | 0 | 0 | 4 | 0 | 0 | 14 | 0 | 0 | 25
5 | Nc1nc(-c2ccc3c(N)n[nH]c3c2)cc(N2CCC[C@@H](C(=O)Nc3ccccc3)C2)n1.O=C(O)C(F)(F)F.O=C(O)C(F)(F)F [GSK2288359] | 0 | 0 | 0 | 0 | 0 | 0 | 0 | 23 | 0 | 15 | 6 | 0 | 2 | 0 | 0 | 23 | 45 | 29 | 8 | 21
6 | c1ccc(-c2ccc3c(-c4ccnc(Nc5ccc6c(c5)OCCO6)n4)cnn3n2)cc1 [GW818941] | 0 | 3 | 0 | 0 | 34 | 0 | 0 | 11 | 0 | 0 | 16 | 0 | 0 | 0 | 0 | 6 | 52 | 42 | 0 | 58
7 | COc1cc2ncnc(Nc3ccc(OCc4ccccc4Br)c(Cl)c3)c2cc1OC.Cl [GI261590] | 0 | 8 | 13 | 6 | 8 | 18 | 0 | 0 | 9 | 20 | 26 | 2 | 0 | 0 | 47 | 29 | 28 | 0 | 0 | 17
8 | O=C(Nc1ccccc1)Nc1ccc(Oc2ccc3nccn3n2)cc1 | 0 | 1 | 0 | 0 | 0 | 0 | 0 | 23 | 0 | 36 | 5 | 0 | 0 | 0 | 49 | 3 | 30 | 0 | 0 | 0
